Experimental data reported in PubChem BioAssay AID1619 (SRMLSC, 2009).
Screen size: about 220,000 compounds; about 830 (0.38%) were called active.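 The calls were made as follows: active = compound inhibiting the enzyme by more than half at any dose during confirmatory dose-response retesting; inconclusive = strong single-dose inhibitors picked by rank but not retested; inactive = the rest.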 Only a sample is shown. Potency and affinity values are given separately.

target: Leucine aminopeptidase (Plasmodium falciparum (isolate 3D7)) (UniProt Q8IL11); test: P. falciparum M17LAP inhibitors, primary screen, biochemical, fluorogenic H-Leu-NHMec substrate, 1536-well (AID 1619); details: recombinant M17LAP, H-Leu-NHMec fluorogenic kinetic assay; at 30 µM; hits give high values;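 also: plate controls were full reaction with DMSO carrier for no effect and no enzyme background for full effect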
Sequence (Q8IL11 whole entry, looked up): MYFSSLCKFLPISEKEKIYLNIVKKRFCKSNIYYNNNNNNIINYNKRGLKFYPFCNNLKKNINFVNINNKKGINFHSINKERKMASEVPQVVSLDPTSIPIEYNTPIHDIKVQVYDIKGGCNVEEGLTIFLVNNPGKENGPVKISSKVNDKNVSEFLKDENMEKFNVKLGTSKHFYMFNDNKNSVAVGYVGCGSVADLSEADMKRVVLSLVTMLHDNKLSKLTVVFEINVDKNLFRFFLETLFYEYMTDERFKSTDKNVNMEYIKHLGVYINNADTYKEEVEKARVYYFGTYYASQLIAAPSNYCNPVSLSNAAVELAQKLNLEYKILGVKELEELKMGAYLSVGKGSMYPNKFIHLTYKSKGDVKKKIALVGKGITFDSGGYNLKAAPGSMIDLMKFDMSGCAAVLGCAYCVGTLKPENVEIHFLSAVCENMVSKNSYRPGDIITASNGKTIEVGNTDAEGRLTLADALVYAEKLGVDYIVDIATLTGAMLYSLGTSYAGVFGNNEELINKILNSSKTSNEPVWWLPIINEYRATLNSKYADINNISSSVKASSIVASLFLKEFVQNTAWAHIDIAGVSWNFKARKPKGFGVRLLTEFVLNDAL

| Compound | inhibition |
| --- | --- |
| CN(C)c1ccc(NC(=S)N2CCN(c3ncc(C(F)(F)F)cc3Cl)CC2)cc1 | -0.82% (inactive) |
| COc1ccccc1N1CCN(CC(=O)Nc2ccc(-n3cnnn3)cc2)CC1 | -1.4% (inactive) |
| O=c1cc(N2CCOCC2)[nH]c(=O)n1C1CCCCC1 | 8.33% (inactive) |
| CC(C)c1nc(-c2c(N)n(C)c(=O)n(C)c2=O)sc1C(=O)C(C)(C)C | -3.01% (inactive) |
| O=C(c1cc(-c2ccc3c(c2)OCO3)on1)N1CCOCC1 | -10.2% (inactive) |
| Cc1ccc(NC(=O)Nc2ccc(F)cc2)nc1 | 3.7% (inactive) |
| CCC(=O)N1CCN(c2ccc(NC(=O)c3ccc([N+](=O)[O-])o3)cc2Cl)CC1 | 3.55% (inactive) |
| CCOC(=O)N1CCN(C(=O)Nc2cccc3ccccc23)CC1 | 23.7% (inactive) |
| Fc1cccc(CSc2ccc3nnc(-c4cccnc4)n3n2)c1 | 21.3% (inactive) |
| COc1ccccc1NC(=S)NC(=O)c1ccc(-c2ccc(Cl)cc2)o1 | 4.34% (inactive) |
| O=C(NC(=S)Nc1ccccc1O)c1ccc(-c2ccc(Cl)cc2)o1 | 1.04% (inactive) |
| Cc1ccc(OCC(=O)Nc2ccc(N(C)C)cc2)cc1 | -2.19% (inactive) |
| COc1ccc(-n2c(C(C)n3nc(C)c([N+](=O)[O-])c3C)n[nH]c2=S)cc1 (stereo unspecified) | 31.2% (inactive) |
| Cc1cccc(-c2n[nH]c(=S)n2-c2ccccc2)c1[N+](=O)[O-] | 0.12% (inactive) |
| Cc1ccc(NC(=S)NC(C)(C)C)c([N+](=O)[O-])c1 | -4.98% (inactive) |
| CC1=C(C)CC(C(=O)NCc2ccc3c(c2)OCO3)C(C(=O)O)C1 (stereo unspecified) | 45.8% (inactive) |
| O=C(O)[C@H]1CCCC[C@H]1C(=O)NCCc1ccccc1 | 36.3% (inactive) |
| COc1ccc(CNC(=O)C2CCNCC2)cc1 | -2.52% (inactive) |
| O=C(O)C1CCCCC1C(=O)NCCc1ccccc1 (stereo unspecified) | 32.3% (inactive) |
| CCC(c1nnnn1Cc1cccs1)N1CCN(C(=O)c2ccco2)CC1 (stereo unspecified) | 16.8% (inactive) |
| COc1ccc(CC(=O)O/N=C(\N)c2ccncc2)cc1 | -0.41% (inactive) |

| Compound | inhibition |
| --- | --- |
| COc1ccc(-n2nc(C(=O)N3CCN(Cc4ccc5c(c4)OCO5)CC3)c3ccccc3c2=O)cc1 | 6.93% (inactive) |
| Cc1nc(Nc2ccc(S(=O)(=O)N3CCCCC3C)cc2)c2nnn(Cc3ccccc3)c2n1 (stereo unspecified) | 9.37% (inactive) |
| COc1ccc(NC(=O)c2ccc(NCCN3C(=O)CCC3=O)c([N+](=O)[O-])c2)cc1 | 4.32% (inactive) |
| COC(=O)c1ccccc1NC(=O)CSc1nc(O)c(-c2ccccc2)c(=O)[nH]1 | 5.3% (inactive) |
| CSCC[C@@H](C(=O)O)N1Cc2ccccc2C1=O | 5.39% (inactive) |
| O=C(O)C(Cc1ccccc1)N1Cc2ccccc2C1=O (stereo unspecified) | -1.49% (inactive) |
| CCN(Cc1ccccc1)C(=O)Cn1c(=O)n(CC(=O)NCc2ccco2)c(=O)c2sccc21 | -1.64% (inactive) |
| CCN(C(=O)CSc1nnc2ccccn12)c1c(N)n(Cc2ccccc2)c(=O)[nH]c1=O | 12.8% (inactive) |
| N#C/C(=C\c1ccc(Cl)cc1)c1nc2ccccc2o1 | 8.5% (inactive) |
| COc1ccc(/C=C(\CC(=O)O)c2nc3ccccc3o2)cc1 | 48.7% (inactive) |
| COc1ccc(/C=C/C(=O)NCCC(=O)N2CCCN(C)CC2)cc1 | 0.13% (inactive) |
| Fc1ccccc1Nc1nc(-c2ccncc2)nc2ccccc12 | 0.48% (inactive) |
| CSCCC(NC(=O)c1cc(C(C)(C)C)oc1C)C(=O)O (stereo unspecified) | 20.9% (inactive) |
| Cc1cc(C(=O)NC(Cc2ccccc2)C(=O)O)c(C)o1 (stereo unspecified) | -7.27% (inactive) |
| O=C(C[n+]1ccc(/C=N/O)cc1)N(Cc1ccccc1)Cc1ccccc1 | 4.35% (inactive) |
| COCCNC(=O)C(C)OC(=O)c1cc2sccc2n1C (stereo unspecified) | 3.75% (inactive) |
| Cn1cnnc1Sc1nc2ccccc2nc1NS(=O)(=O)c1ccccc1 | 53.8% (inactive) |
| CC(=O)Nc1ccc(S(=O)(=O)Nc2nc3ccccc3nc2Sc2nncn2C)cc1 | -11.7% (inactive) |
| Cc1[nH]n(-c2cccc3ccccc23)c(=O)c1/C=N/NC(=O)c1cccc([N+](=O)[O-])c1 | 11.1% (inactive) |
| CCSc1nnc(NC(=O)NC2CCCCC2)s1 | -14.6% (inactive) |
| CCSc1nnc(NC(=O)C2CCCCC2)s1 | 1.5% (inactive) |

| Compound | inhibition |
| --- | --- |
| CCSc1nnc(NC(=O)C2CCCCC2C(=O)O)s1 (stereo unspecified) | 48.8% (inactive) |
| CCSc1nnc(NC(=O)C2CC2c2ccccc2)s1 (stereo unspecified) | 15% (inactive) |
| CCOC(=O)c1cc(NC(=O)N(CC)C2CCCCC2)c(C)nc1C | 1.12% (inactive) |
| Cc1ccc(NC(=O)CSc2nc3c(c(=O)[nH]2)CN(Cc2ccc(F)cc2)CC3)cc1C | -0.17% (inactive) |
| Cc1cc(C)cc(NC(=O)CSc2nc3c(c(=O)[nH]2)CN(Cc2ccc(F)cc2)CC3)c1 | 13.5% (inactive) |
| CSc1nc(=O)n(-c2ccccc2)c(C)c1C(C)=O | 2.84% (inactive) |
| COc1cccc(NC(=S)N(CCCN2CCCC(C)C2)Cc2cccs2)c1 (stereo unspecified) | -0.27% (inactive) |
| CCOC(=O)c1c(-c2ccccc2)oc2ccc(O)c(CN(C)C)c12 | -6.67% (inactive) |
| CCOC(=O)Nc1c2ccccc2nc2ccccc12 | -87.5% (inactive) |
| COc1ccc(CCNC(=O)C2CC(=O)N(CCc3ccc(C)cc3)C2)cc1OC (stereo unspecified) | 5.63% (inactive) |
| CCCn1c(SCC(=O)NC2CCCc3ccccc32)n[nH]c1=O (stereo unspecified) | -0.96% (inactive) |
| C=CCn1c(N)c(C(=O)N2CCN(C)CC2)sc1=S | 14% (inactive) |
| O=C(O)c1ccc(S(=O)(=O)Nc2ccc(O)c(Sc3nc4ccccc4s3)c2)cc1 | 40.7% (inactive) |
| O=C(O)c1cccc(S(=O)(=O)Nc2ccc(O)c(Sc3nc4ccccc4s3)c2)c1 | 42.9% (inactive) |
| COc1cccc(Nc2ccc(Nc3cccc(OC)c3)nn2)c1 | -1.13% (inactive) |
| COc1cccc(Nc2nc3ccc(OC)cc3s2)c1 | 14.2% (inactive) |
| CCOc1ccc(Nc2nc3ccccc3c(=O)s2)cc1 | 4.25% (inactive) |
| CCOc1ccc(NC(=O)Nc2nnc(CC)s2)cc1 | 9.94% (inactive) |
| O=C(CSc1ccc(Cl)cc1)N1CCC(c2nc3ccccc3s2)CC1 | 1% (inactive) |
